Screens: PubChem BioAssay, National Center for Advancing Translational Sciences (NCATS)
BAZ2B block – qHTS Assay for Inhibitors of BAZ2B. Potency, µM (titrated, usually from 114 µM), for the others: at the highest dose activity change, negative = inhibition, most hits filed as inhibitors. Bromodomain adjacent to zinc finger domain protein 2B (Homo sapiens), Q9UIF8. AlphaScreen BAZ2B-H3K14Ac peptide displacement. 4.4% of 360,000 active. AID 504333, 2011; also: potency is read from the fitted curve at half-maximal effect; % is scaled to controls: 0 for no effect and ±100 for the full control effect; nearly all actives have a fitted effect of over 60% in size
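Compounds, titrated to a top concentration of 110 uM, were incubated 30 min at room temperature with preformed BAZ2B/acetyl-K14 H3 peptide complex (50 nM each). Proximity signal was measured by AlphaScreen after 20 min with beads.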
CtBP-E1A inh – qHTS Assay for Inhibitors of the CtBP/E1A Interaction | CtBP / adenovirus E1A interaction (AlphaScreen) | AlphaScreen GST-E1A/His-CtBP binding, 1536-well; stronger effect = lower value | activity change, % (concentration not given with the values) | 0.49% of 340,000 active; in the data active = activity change below about -65%; inconclusive = mostly about -30% to -63%; also: % is scaled to controls: 0 for no effect and ±100 for the full control effect
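In 5 uL wells, 23 nL compound meets equimolar GST-E1A and His-CtBP (5X stock 125 nM each) for 2 h, 37 °C. Beads (5X, 50 ug/mL) then 1 h, 37 °C, dark.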
JMJD2A Tudor inh – qHTS Assay for Inhibitors of JMJD2A-Tudor Domain; AlphaScreen JMJD2A-Tudor / H3K4me3 peptide binding; Potency, µM (series often up to 114 µM), inactives show at the top dose activity change, negative = inhibition, actives largely listed as inhibitors; 4.4% of 390,000 active; AID 504339, 2011; also: potency is read from the fitted curve at half-maximal effect; % is scaled to controls: 0 for no effect and ±100 for the full control effect; nearly all actives have a fitted effect of over 50% in size
G9a inh – qHTS Assay for Inhibitors of Histone Lysine Methyltransferase G9a; Histone-lysine N-methyltransferase EHMT2 (Homo sapiens), Q96KQ7; G9a H3K9 monomethylation, AlphaScreen, 2 h; Potency, µM (top dose mostly 102 µM), for inactives: top-dose activity, negative = inhibition, most hits filed as inhibitors; 8.8% of 350,000 active; AID 504332, 2011; also: potency is read from the fitted curve at half-maximal effect; % is scaled to controls: 0 for no effect and ±100 for the full control effect; nearly all actives have a fitted effect of over 75% in size
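Signal arises when biotinylated H3K9 peptide, once monomethylated, bridges streptavidin donor and antibody-captured acceptor beads. Enzyme at 20 nM was preincubated 15 min with test compounds; peptide 500 nM and SAM 20 uM then reacted for 2 h.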
Six1-Eya2 inh – qHTS Assay for Inhibitors of the Six1/Eya2 Interaction; Homeobox protein SIX1 (Homo sapiens) + Protein phosphatase EYA2 (Homo sapiens), …; AlphaScreen GST-Six1/His-Eya2 binding, biochemical; stronger effect = lower value; activity change, % (no concentration beside the values); 0.56% of 360,000 active; AID 651725, 2012; in the data active = activity change below about -65%; inconclusive = mostly about -30% to -63%; also: % is scaled to controls: 0 for no effect and ±100 for the full control effect
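Compounds are tested against tagged Six1 and Eya2 proteins bridged by glutathione donor and nickel acceptor beads; after a one-hour incubation at 37 °C without light, AlphaScreen emission is recorded.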
HP1b chromo inh – HTS for Inhibitors of HP1-beta Chromodomain Interactions with Methylated Histone Tails. Potency, µM (series often up to 114 µM), inactives show at the highest dose activity change, negative = inhibition, hits mostly inhibitors. AlphaScreen HP1-beta / biotin-H3K9me3 peptide binding. AID 540317, 2011. 0.56% of 390,000 active; also: potency is read from the fitted curve at half-maximal effect; nearly all actives have a fitted effect of over 70% in size
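Compound inhibition of the preformed complex between 50 nM HP1-beta and 50 nM biotinylated H3K9me3 peptide was read by AlphaScreen. Buffer was PBS pH 7.4 with 0.01% Tween-20. Incubations ran 30 min at room temperature, with 10 ug/mL donor/acceptor beads.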
Numbers without * were called inactive; ? = inconclusive; · = no result shown; ! = not active in a repeat; [ ] = remark or other dose. Rows were chosen to be rich in hits. Some 10% of all compounds tested hit in one or more screens of this group. Unless noted, calls follow the shape of the dose curve; as a rule, active = well fitted inhibition curve with a large enough effect; inconclusive = small, poorly fitted or top-dose-only effect; inactive = no such curve, though single readings can be large or run the other way.

SMILES | BAZ2B block | CtBP-E1A inh | JMJD2A Tudor inh | G9a inh | Six1-Eya2 inh | HP1b chromo inh
Cc1cc(OC(=O)C(C)(C)C)c([N+](=O)[O-])c(=O)[nH]1 | 4% | 9 | -6% | 1.4µM* | 7 | 28%
Cc1ccc(-c2nc(SCC(=O)NCC3CCCO3)c3c(=O)n(C)c(=O)n(C)c3n2)cc1 (stereo not given) | 7% | · | 3% | 8%[59 µM] | · | 33%[57 µM]
COc1cc2c(cc1OC)CN(CCC(=O)c1ccc(Br)cc1)CC2 | -23% | -5 | ? | 14µM* | -2 | -13%
Cc1cccc(C(=O)Nc2cccc(C(=O)N3CCOCC3)c2)c1 | 2% | 4 | -8% | 12%[59 µM] | 2 | 22%
CCCCOc1ccc(C(=O)CCN2CCCCC2)cc1 | -23% | 0 | -8% | 10µM* | 1 | 84%
CCOC(=O)N1CCN(S(=O)(=O)c2ccc(C(=O)N(CCCN(C)C)c3nc4cc(OC)ccc4s3)cc2)CC1 | -11% | -9 | -35% | 56µM* | -18 | 10%
CN(CCCOc1ccccc1F)Cc1ccccc1 | 56µM* | 14 | 20µM* | 7.9µM* | -2 | ?
CCOC(=O)c1c(C)[nH]c(C)c1C(=O)COC(=O)c1sccc1C | 1% | -3 | -30% | 11%[12.7 µM] | -13 | -16%
CCOc1ccc(Oc2ccccc2NC(=O)CSCC(=O)Nc2cc(C)on2)cc1 | -7% | 4 | -2% | -29% | -3 | 19%
CCOC(=O)c1c(=O)n(O)c2ccc(C)cc2[n+]1[O-] | ? | 1 | 89µM* | 50µM* | 8 | -1%
Cc1ccc(OCC(=O)N2CCC(N3CC(C)CC(C)C3)CC2)cc1 (stereo not given) | -37% | 2 | 1.6µM* | 25µM* | 2 | ?
O=C(NC1CCC(O)CC1)c1cc(-c2ccco2)nc2ccccc12 (stereo not given) | 22µM* | 4 | ? | 40µM* | -18 | -15%
CC(=Nc1ccccc1C(F)(F)F)c1ccncc1 | -2% | -1 | -13% | -30%[2.33 µM] | 1 | 12%
COc1cccc(CN2CC34CC(c5ccc(C(C)=O)cc5)C(CC3S2(=O)=O)O4)c1 (stereo not given) | · | · | -11% | · | · | 38%
Cc1cc(C)c2nc(N(CCCN(C)C)C(=O)c3ccc4c(c3)OCCO4)sc2c1 | -13% | ? | ? | 50µM* | -19 | -14%
Cc1ccc(Cl)cc1N(C)C(=O)c1sc2nc3n(c(=O)c2c1C)CCCC3 | ? | · | -27% | 13µM* | · | 57%
COc1ccc(N2CCN(C(=O)COCc3cc(-c4ccc5c(c4)OCO5)on3)CC2)cc1 | ? | -15 | -24% | 14µM* | 0 | 4%
CCCn1c2c(c(=N)c3c1CCC3)CCC2 | ? | 5 | -6% | 50µM* | 5 | 7%
Cn1cc(S(=O)(=O)N2CCOCC2)cc1C(=O)Nc1ccc(Cl)c(C(F)(F)F)c1 | 1% | · | -10% | -2%[59 µM] | · | 28%
O=C(COc1ccc(Cl)cc1Cl)NN1C(=O)C2C3C=CC([C@@H]2C1=O)C31CC1 (stereo not given in full) | 3% | 5 | -15% | ? | 2 | 26%
CC(=O)NC1C(=O)N(CCN2CCOCC2)c2ccc(C)cc21 (stereo not given) | 5µM* | · | 7.1µM* | 20µM* | -23 | ?
O=C(O)c1ccc2c(c1)C(=O)/C(=C\c1ccco1)C2=O | 35µM* | -8 | 25µM* | 8.9µM* | ? | ?
COc1ccc(C(=O)N/N=C/c2ccc(N3CCOCC3)o2)cc1OC | -28% | -17 | -36% | 8.9µM* | -1 | -7%
COc1ccc(-c2cc(-c3ccccc3)c(C#N)c(SCC(=O)O)n2)cc1 | · | -21 | 2% | · | -19 | 60%
